Laboratory results as given in PubChem BioAssay (NCATS).
Where “and” joins values, the source holds several entries; their conditions need not be identical. Equal entries are not always repeated. Results filed as inconclusive are left out. Calls of active or inactive are those of the source. Calls come from the whole dose curve; as a rule, active = well fitted inhibition curve with a large enough effect; inconclusive = small, poorly fitted or top-dose-only effect; inactive = flat fitted curve, though single readings scatter.

How the values were obtained:
CRL-7250 = normal cell line; assay: Cytotoxic Profiling of Annotated Libraries Using Quantitative High-Throughput Screening (AID 1296008); settings: Five cell lines viability, CellTiter-Glo ATP luminescence, 48-72 h; max response: stronger effect = lower value
Procedure, shortened: (§1)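 Compounds were pin-transferred onto cells and incubated 48 or 72 hr at 37 degree Celsius, 95% humidity. CellTiter-Glo was added, plates sat 10 min at room temperature, then ATP-coupled luminescence was imaged as the viability read-out.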

HaCat [1] = assay: as above; settings: Five cell lines viability, CellTiter-Glo ATP luminescence, 48-72 h; max response: stronger effect = lower value
Procedure, shortened: as §1

KB-3-1 = assay: as above; settings: Five cell lines viability, CellTiter-Glo ATP luminescence, 48-72 h; max response: stronger effect = lower value
Procedure, shortened: as §1

NIH3T3 = assay: as above; settings: Five cell lines viability, CellTiter-Glo ATP luminescence, 48-72 h; max response: stronger effect = lower value
Procedure, shortened: as §1

MCC-26 = assay: qHTS assay to identify novel small-molecules to repurpose for Merkel cell carcinoma treatment (AID 1296009); settings: MCC and control cell lines, CellTiter-Glo viability, 72 h; series mostly up to 46 µM
Procedure, shortened: (§2)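 qHTS format: cells treated with library compounds in DMSO across 8 (NPC) or 11 (MIPE) concentrations. Readout after 72 hr at 37 degree celsius was CellTiter-Glo luminescence.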

MCC-13 = assay: as above; settings: MCC and control cell lines, CellTiter-Glo viability, 72 h; series mostly up to 46 µM
Procedure, shortened: as §2

HACAT [2] = assay: as above; settings: MCC and control cell lines, CellTiter-Glo viability, 72 h; at 44.8 µM (top of the series) unless noted
Procedure, shortened: as §2
% is set by controls: 0 for no effect and ±100 for the full control effect; potency is the fitted concentration of half-maximal effect.
Note: nearly all actives have a fitted effect of over 60% in size.

COc1ccc(-c2ccc3ncc4c(c3c2)n(-c2ccc(N3CCNCC3)c(C(F)(F)F)c2)c(=O)n4C)cn1
inactive: max response (CRL-7250) -103%
active: Potency (HaCat [1]) 3.7 nM and 58 nM | Potency (KB-3-1) 16.6 nM and 41.1 nM | Potency (NIH3T3) 0.0053 µM | Potency (MCC-26) 0.372 µM

C#C[C@]1(O)CC[C@H]2[C@H]3CCc4cc(OC)ccc4[C@H]3CC[C@@]21C
inactive: max response (CRL-7250) -5.04% | max response (HaCat [1]) 0.906% | max response (KB-3-1) -15.5% | max response (NIH3T3) 2.86% | Potency (MCC-13) | Potency (MCC-26)

N#CC1(c2cccc(C(=O)Nc3cc(Oc4ccc5nc(NC(=O)C6CC6)sc5n4)ccc3F)c2Cl)CC1
inactive: max response (KB-3-1) -20.5% and -13.3%
active: Potency (CRL-7250) 5.17 µM | Potency (HaCat [1]) 26.4 µM and 20.6 µM | Potency (NIH3T3) 3.32 µM and 3.26 µM | Potency (MCC-13) 16.6 µM | Potency (MCC-26) 11.8 µM

CC(=O)O[C@]1(C(C)=O)CC[C@H]2[C@@H]3C=C(Cl)C4=CC(=O)[C@@H]5C[C@H]5[C@]4(C)[C@@H]3CC[C@@]21C
inactive: outcome (CRL-7250) | max response (HaCat [1]) -0.438% | outcome (KB-3-1) | outcome (NIH3T3) | Potency (MCC-13) | Potency (MCC-26)

CC[C@H](C)C(=O)O[C@H]1C[C@H](O)C=C2C=C[C@H](C)[C@H](CC[C@@H](O)C[C@@H](O)CC(=O)O)[C@H]21
inactive: max response (CRL-7250) -6.33% | max response (HaCat [1]) -9.82% | max response (KB-3-1) 7.09% and -6.87% | max response (NIH3T3) -3.34% | Potency (MCC-13) | Potency (MCC-26)

CCC(=O)OCC(=O)[C@@]1(OC(=O)CC)[C@@H](C)C[C@@H]2[C@H]3CCC4=CC(=O)C=C[C@]4(C)[C@@]3(F)[C@@H](O)C[C@@]21C
inactive: max response (CRL-7250) -3.82% | max response (HaCat [1]) -0.0521% | outcome (KB-3-1) | max response (NIH3T3) 0.981% | Potency (MCC-13) | Potency (MCC-26)

CN(C)CCOc1ccc(C(=C(CCCl)c2ccccc2)c2ccccc2)cc1
inactive: max response (CRL-7250) -7.14% | max response (HaCat [1]) -3.54% | max response (KB-3-1) 7.38% | outcome (NIH3T3) | Potency (MCC-13) | Potency (MCC-26)

COc1ccc(C=CC(=O)Nc2ccccc2C(=O)O)cc1OC
inactive: max response (CRL-7250) -5.04% | max response (HaCat [1]) -7.89% | max response (KB-3-1) 7.16% | max response (NIH3T3) 0.371% | Potency (MCC-13) | Potency (MCC-26)

Cc1ccc(NC(=O)c2ccc(CN3CCN(C)CC3)cc2)cc1Nc1nc(-c2cccnc2)cs1
inactive: max response (CRL-7250) -52.7% | max response (HaCat [1]) -8.86% | max response (KB-3-1) -13.9% | Potency (MCC-13) | Potency (MCC-26)

COc1cc2c(cc1OC)CC(=O)N(CCCN(C)C[C@H]1Cc3cc(OC)c(OC)cc31)CC2
inactive: max response (CRL-7250) 4.25% | max response (HaCat [1]) -15.9% | max response (KB-3-1) 6.36% | max response (NIH3T3) -18.8% | Potency (MCC-13) | Potency (MCC-26)

COc1cc(CNC(=O)CCCCC=CC(C)C)ccc1O
active: Potency (NIH3T3) 10.5 µM
inactive: max response (CRL-7250) -19.8% | max response (HaCat [1]) 3.92% | max response (KB-3-1) -24.7% | Potency (MCC-13) | Potency (MCC-26)

O=C1Nc2ccc(I)cc2C1=Cc1cc(Br)c(O)c(Br)c1
inactive: outcome (CRL-7250) | max response (HaCat [1]) 4.95% | max response (KB-3-1) 8.65% | max response (NIH3T3) -9.84% | Potency (MCC-13) | Potency (MCC-26)

CCC=CC[C@H]1C(=O)CC[C@@H]1CC(=O)OC
inactive: max response (CRL-7250) -0.832% | outcome (HaCat [1]) | outcome (KB-3-1) | outcome (HACAT [2]) | Potency (MCC-13) | Potency (MCC-26)

COc1cc(Cl)cn2c(-c3cccc(NC4CNC4)n3)cnc12
inactive: max response (CRL-7250) -2.6% | max response (HaCat [1]) -3.22% | max response (KB-3-1) -0.178% | max response (NIH3T3) 4.3% | Potency (MCC-13) | Potency (MCC-26)

C[C@@]1(C(=O)Nc2ccc(F)nc2)CCCN1c1nc(Nc2cc(C3CC3)[nH]n2)c2cccn2n1
active: Potency (CRL-7250) 11.8 µM and 11.6 µM | Potency (MCC-26) 16.6 µM
inactive: max response (HaCat [1]) -23.7% | max response (KB-3-1) -30.1%

CC(C)c1onc(-c2c(Cl)cccc2Cl)c1COc1ccc(C=Cc2cccc(C(=O)O)c2)c(Cl)c1
inactive: max response (CRL-7250) -1.7% | max response (HaCat [1]) -7.35% | max response (KB-3-1) 6.78% | max response (NIH3T3) 4.7% | Potency (MCC-13) | Potency (MCC-26)

C[C@@H]1CC=CC=CC=CC=C[C@@H](O[C@@H]2O[C@H](C)[C@@H](O)[C@H](N)[C@H]2O)C[C@@H]2O[C@](O)(C[C@@H](O)C[C@@H]3O[C@@H]3C=CC(=O)O1)C[C@H](O)[C@@H]2C(=O)O
inactive: max response (CRL-7250) -2.36% | max response (HaCat [1]) -1.58% | max response (NIH3T3) 4.91% | Potency (MCC-13) | Potency (MCC-26)

Cc1cc(CS(=O)(=O)c2ccccc2)cc(OCc2ccc(CN3CCC[C@H]3CO)cc2)c1
inactive: Potency (MCC-13) | Potency (MCC-26)
active: Potency (CRL-7250) 1.32 µM | Potency (HaCat [1]) 1.48 µM | Potency (KB-3-1) 3.72 µM | Potency (NIH3T3) 2.96 µM

CNC(=O)c1cc(COc2nnc(Nc3ccc(Cl)cc3)c3ccoc23)ccn1
inactive: max response (CRL-7250) -22.5% | max response (HaCat [1]) 1.3% | max response (KB-3-1) -2.71% | max response (NIH3T3) -16.8% | Potency (MCC-13) | Potency (MCC-26)

COc1ccc2c(c1)CC[C@H]1[C@@H]2CC[C@]2(C)[C@@H](NCCCCCCN3C(=O)C=CC3=O)CC[C@H]12
inactive: max response (CRL-7250) -3.42% | max response (HaCat [1]) 1.55% | max response (KB-3-1) -4.66% | max response (NIH3T3) -1.24% | Potency (MCC-13) | Potency (MCC-26)

O=C1NC(=O)C(c2cnc3ccccn23)=C1c1cn2c3c(cccc13)CN(C(=O)N1CCOCC1)CC2
inactive: max response (HaCat [1]) -40.4% | max response (NIH3T3) -24.9%
active: Potency (CRL-7250) 0.0166 µM
